Values joined by “and” are separate entries in the source; they are usually repeats but may differ in a detail not shown here. Identical values can stand only once. Results filed as inconclusive are left out. More than one record can exist for a structure, and the calls need not agree. Active and inactive are the calls of the source. Unless noted, the call rests on the fitted dose curve; in most records, active means well fitted curve in the direction sought with a large enough effect in the repeat runs; inconclusive means weak or mixed curves; inactive means no such curve, though single readings can be large; an effect the other way counts as inactive or inconclusive.

Test [1] is described as follows: qHTS assay to identify small molecule antagonists of the retinoid acid receptor (RAR) signaling pathway - cell viability counter screen (AID 1159551). Further: nearly all actives have a fitted effect of over 35% in size. Further: potency means the concentration at half of the fitted maximal effect. Put shortly:
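Cytotoxicity counter screen in C3RL4 cells: 6 h compound exposure with 1 uM retinol (final), viability from cellular ATP by luminescence.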
(qHTS replaces the single test concentration by a dilution series.)

Test [2] in a line: qHTS assay to identify small molecule agonists of the retinoic acid receptor (RAR) signaling pathway (AID 1159553). Further: potency means the concentration at half of the fitted maximal effect. The conditions noted are these: C3RL4 RARE luciferase reporter, agonist, 6 h; activation: at 73.3 µM (top of the series) unless noted. The gist of the method:
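Agonist activity was scored in C3RL4 cells bearing a retinoic acid response element luciferase construct. Cells were treated with compounds for 6 hr at 37 C, and luciferase signal was measured as luminescence.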

The nature of test [3]: qHTS assay to identify small molecule antagonists of the estrogen related receptor (ERR) signaling pathway from Tox21 library - cell viability counter screen (AID 1224834). Further: nearly all actives have a fitted effect of over 30% in size. Further: potency means the concentration at half of the fitted maximal effect. The gist of the method:
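Cytotoxicity of test substances is gauged in the same ERR cells used for the antagonist screen, after 17.5 h of compound treatment at 37 C, by CellTiter-Fluor fluorescence measured after 30 min.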

Test [4] can be described thus: qHTS assay to identify small molecule antagonists of the estrogen related receptor (ERR) signaling pathway (AID 1224819;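 further: luminescence from an ERR-driven luciferase reporter measured with One-Glo reagent; nearly all actives have a fitted effect of over 50% in size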). The gist of the method: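 Compounds dissolved in DMSO were pin-transferred onto ERR cells that had been plated 6 h earlier, and cells were then incubated 18 h at 37 C; signal was luciferase luminescence via One-Glo.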
The nature of test [5]: qHTS assay to identify small molecule agonists of the estrogen related receptor (ERR) signaling pathway (AID 1224820). Put shortly:
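Cells: ERR line from NTP, 2,000/well. Pre-incubation 6 h, 37 C/5% CO2. Compound (DMSO) pin transfer, 18 h 37 C. One-Glo, 30 min RT, luminescence.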

For test [6], the system named is estrogen-related receptor alpha (ERRalpha) with PGC-1alpha coactivator, human. Kind of test: qHTS assay to identify small molecule antagonists of the estrogen related receptor signaling pathway with the pleiotropic PPARgamma coactivator (PGC) (AID 1224821; calls by dose curve;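 further: lower luminescence signal means antagonism of PGC/ERR signalling; nearly all actives have a fitted effect of over 50% in size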). The gist of the method:
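Luminescent read-out (One-Glo, 30 min at room temperature) following 18 h treatment of PGC/ERR cells at 37 C with compounds delivered in DMSO. Cells had settled 6 h at 37 C/5% CO2 before dosing.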

The nature of test [7]: qHTS assay to identify small molecule antagonists of the estrogen related receptor signaling pathway with the pleiotropic PPARgamma coactivator (PGC) cell viability counter screen (AID 1224822;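 further: viability read after 17.5 h compound exposure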). The gist of the method:
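Seed PGC/ERR cells (2,000/well); incubate 6 h at 37 C/5% CO2; pin-transfer compounds in DMSO; incubate 17.5 h at 37 C; add CellTiter-Fluor; after 30 min read fluorescence.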

Test [8] can be described thus: qHTS assay to identify small molecule agonists of the estrogen related receptor signaling pathway with the pleiotropic PPARgamma coactivator (PGC) (AID 1224823). The gist of the method:
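Steps: plate PGC/ERR cells at 2,000 cells/well; incubate 6 h, 37 C/5% CO2; pin-transfer compounds (DMSO); incubate 18 h, 37 C; add One-Glo; 30 min RT; read luminescence.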

Test [9] is described as follows: qHTS assay to identify small molecule antagonists of the retinoic acid receptor (RAR) signaling pathway (AID 1159552; further: nearly all actives have a fitted effect of over 50% in size; further: potency means the concentration at half of the fitted maximal effect). Put shortly:
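C3RL4 RARE-luc cells, overnight plating; retinol 1 uM final added right after compound; 6 hr 37 C; luciferase read at 30 min RT.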
On the % scale 0 is the no-effect control and ±100 the full control effect.

`OC[C@H]1O[C@H](O[C@H]2O[C@H](CO)[C@@H](O)[C@H](O)[C@H]2O)[C@H](O)[C@@H](O)[C@@H]1O`: the Potency entry in [1], in test [2] and in test [3] was “inactive” throughout.
With `CC(C)(C)c1csc(-c2cc3cc(OCc4ccccc4CC(=O)O)ccc3o2)n1`, the Potency entry in [2] is “inactive”.
Consider `CCCCCCCCCCCCOCCOCCOCCOCCOCCOCCOCCOCCOCCO`, for which the Potency in test [3] was 26.6 µM (active).
As for `O=C1c2ccccc2C(=O)N1SC1CCCCC1`, the Potency entry in test [1] is “inactive”. For the same molecule, the Potency in [3] was 68.6 µM (active).
On to `CCCCC/C=C\C/C=C\CCCCCCCC(=O)O`, for which the Potency entry in [1], in test [2] and in test [3] was “inactive” throughout.
For the molecule `CCCCCCCC/C=C\CCCCCCCCN`, the Potency entry in test [3] was “inactive”.
Consider `Fc1ccc(C(c2ccc(F)cc2)N2CCNCC2)cc1`, for which the Potency entry in test [1] and in test [3] was “inactive” throughout.
Take `O=c1oc2cc(O)ccc2c2oc3cc(O)ccc3c12`: the Potency result in [1] and in test [3] was “inactive” in each case. The Potency in test [2] is 52.2 µM (active).
On to `CCO[C@@H]1O[C@H](C(COCc2ccccc2)OCc2ccccc2)[C@H](OCc2ccccc2)[C@H]1O` (some centres undefined), for which, in test [1], the Potency result is “inactive”. Moreover, the Potency in test [3] was 26.6 µM (active).
For the molecule `Cc1cc(C(C)(C)C)cc(C)c1CC1=NCCN1`, the Potency entry in [1], in [2], in [4], in test [6], in [7] and in test [3] was “inactive” throughout. The result in [5] and in test [8] was inactive.
Turning to `O=[N+]([O-])c1ccc(O)cc1C(F)(F)F`, the Potency result in test [1] and in test [2] was “inactive” each time. Also, the Potency in test [3] was 15.4 µM (active).
Consider `CC1(C)CCC[C@]2(C)[C@H]3CC(=O)O[C@]3(C)CC[C@@H]12`, for which the Potency result in test [2] and in [3] was “inactive” throughout.
`CCC(C)n1ncn(-c2ccc(N3CCN(c4ccc(OC[C@H]5CO[C@](Cn6cncn6)(c6ccc(Cl)cc6Cl)O5)cc4)CC3)cc2)c1=O` (some centres undefined): the Potency entry in [1] and in test [2] was “inactive” each time. Also, the Potency in test [3] is 3.76 µM (active).
As to `CCCCCCCCCCCCCC[N+](C)(C)C`, the Potency in test [1] is 61.1 µM (active) and inactive; in test [3] it was 29.6 µM (active) and 15.3 µM (active). For the same molecule, the Potency result in test [2] is “inactive”.
For the molecule `C=C(C)C(=O)OCCCCCCCCCC`, the Potency entry in test [3] is “inactive”.
For the molecule `OCCN1CCN(CCCN2c3ccccc3Sc3ccc(C(F)(F)F)cc32)CC1`, the Potency entry in test [1] and in [6] was “inactive” throughout. Besides, in test [5], the molecule was called inactive. Further, the Potency in test [3] was 29.8 µM (active).
With `CN(C)[C@@H](CCOc1cccc2ccccc12)c1ccccc1`, the Potency in [9] was 29.8 µM (active).
With `Cc1ccc(O)c(O)c1`, the Potency in [3] is 47.2 µM (active).
`c1ccc(SSc2ccccc2)cc1`: the Potency result in test [1] and in [3] was “inactive” each time.
As for `O=C(O)CCN(C1(C(=O)NO)CCCC1)S(=O)(=O)c1ccc(Oc2ccc(F)cc2)cc1`, the Potency entry in [1], in test [2] and in [3] was “inactive” each time.
With `CN(C)CCN1CCN(c2cccc(Cl)c2)C1=O`, the Potency entry in test [1] and in test [3] was “inactive” throughout.
Take `O=C(O)c1cc(O)c2ccccc2c1O`: the Potency in test [1] is 61.1 µM (active); in [3], 27.3 µM (active).
With `Cc1cc(-n2nc3ccc(Cl)cc3n2)c(O)c(C(C)(C)C)c1`, the Potency entry in [1], in test [2] and in [3] was “inactive” in each case.
Regarding `Cc1c(C)c2c(c(C)c1O)CC[C@@](C)(CCC[C@H](C)CCC[C@H](C)CCCC(C)C)O2`, the Potency entry in [1], in test [2] and in test [3] was “inactive” in each case.
Consider `Clc1sc(Cl)c(Cl)c1Cl`, for which the Potency result in [1] and in test [3] was “inactive” in each case.
As to `COC(=O)c1ccccc1OC`, the Potency entry in [1], in test [2] and in test [3] was “inactive” in each case.
As for `CC(=O)Oc1cc2c(s1)CCN(C(C(=O)C1CC1)c1ccccc1F)C2` (centres undefined), the Potency entry in test [1], in test [2] and in [3] was “inactive” in each case.
Take `O=[N+]([O-])c1cccc(C(F)(F)F)c1`: the Potency result in [1] and in [3] was “inactive” in each case.
For `O=c1[nH]c2ccccc2n1CCCN1CCN(C(c2ccccc2)c2ccccc2)CC1`, the Potency entry in test [1] was “inactive”. Also, the Potency in test [3] was 23.7 µM (active).
Consider `Clc1nnc(Cl)c2ccccc12`, for which the Potency entry in [1], in test [2] and in [3] was “inactive” throughout.
`O=S(=O)(O)c1ccc(N=Nc2c(O)ccc3ccccc23)cc1`: the Potency entry in test [2] is “inactive”. Besides, the Potency in test [3] is 27.3 µM (active).
Consider `CCCCN(CCCC)CC(O)c1cc(Cl)cc2c1-c1ccc(Cl)cc1/C2=C/c1ccc(Cl)cc1` (centres undefined), for which the Potency result in [1], in test [2], in test [4], in [6] and in test [7] was “inactive” each time. The result in test [5] and in test [8] was inactive. Also, the Potency in [3] is 26.6 µM (active).
In the case of `O=C(O)Cc1ccccc1Nc1c(Cl)cccc1Cl`, the Potency result in test [1], in test [7] and in test [3] was “inactive” throughout.
In the case of `C[C@H]1NCc2cc(-c3ccc4c(=O)c(C(=O)O)cn(C5CC5)c4c3OC(F)F)ccc21`, the activity change, negative = cytotoxicity in [1] was 0.739% [at 19 µM] (inactive). The Potency entry in test [2] was “inactive”. In addition, the viability change, negative = cytotoxic in test [3] is -0.362% [at 19 µM] (inactive).
As for `CC[C@H](C)COC(=O)/C=C/c1ccc(N=Cc2ccc(OC)cc2)cc1`, the Potency entry in test [9] was “inactive”. Further, the Potency in test [2] is 1.22 µM (active).
For the molecule `COc1cccc2c1C(=O)c1c(O)c3c(c(O)c1C2=O)C[C@@](O)(C(C)=O)C[C@@H]3O[C@H]1C[C@H](N)[C@H](O)[C@H](C)O1`, in test [1], the Potency result was “inactive”. The Potency in test [3] is 30.8 µM (active) and 473 nM (active).
